Bioassay records from PubChem BioAssay.
In the library only some 21% were active in any assay of this set; here they are far more common.
Sm TGR inh: qHTS Assay for the Inhibitors of Schistosoma Mansoni Peroxiredoxins; Schistosoma mansoni thioredoxin glutathione reductase (TGR), Q962Y6; purified TGR, DTNB reduction, TNB absorbance 405 nm; Potency, µM (top dose mostly 114 µM), for the others: top-dose activity change, negative = inhibition, actives largely listed as inhibitors; 360,000 compounds, 3% hits; note: potency is the fitted concentration of half-maximal effect; % is set by controls: 0 for no effect and ±100 for the full control effect; nearly all actives have a fitted effect of over 60% in size
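Kinetic colorimetric format: TGR-catalysed, NADPH-driven DTNB reduction monitored via TNB absorbance. Enzyme dispensed at 20 nM; compound exposure 15 min at room temperature before reaction start.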
Cycloheximide cs: Cycloheximide Counterscreen for Small Molecule Inhibitors of Shiga Toxin | cell reporter, cycloheximide protein synthesis inhibition counterscreen | max response, % | 300,000 compounds, 12% hits | AID 2314, 2010; in the data active = max response mostly above about 13%, no sharp cut-off; inactive = mostly below about 14%; note: read at 38.3 µM for the half of the compounds with a filed dose; 0% is about no effect
Pf growth 96h: Primary qHTS for delayed death inhibitors of the malarial parasite plastid, 96 hour incubation. 320,000 compounds, 6.9% hits. P. falciparum luciferase reporter growth, 96 h. Potency, µM (doses to about 28.7 µM), without a hit: at the highest dose activity change, negative = inhibition, most hits filed as inhibitors. AID 504834, 2011; note: potency is the fitted concentration of half-maximal effect; % is set by controls: 0 for no effect and ±100 for the full control effect
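Cell-based qHTS: luciferase-tagged P. falciparum in erythrocytes (2% hematocrit, 0.05% parasitemia final) incubated with compounds for 96 hours, 37 C, 5% CO2; luciferase detection reagent then added and luminescence measured.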
Pf growth 48h: Primary qHTS for delayed death inhibitors of the malarial parasite plastid, 48 hour incubation | P. falciparum luciferase growth in erythrocytes, 48 h | Potency, µM (titrated, usually from 28.7 µM), for inactives: at the highest dose activity change, negative = inhibition, most hits filed as inhibitors | 310,000 compounds, 5.9% hits | AID 504832, 2011; note: potency is the fitted concentration of half-maximal effect; % is set by controls: 0 for no effect and ±100 for the full control effect
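Luciferase-expressing parasites in RBCs, 2% Hct / 0.1% parasitemia final; RPMI 1640 + 0.5% Albumax; 37 C, 5% CO2, one generation; luminescence read-out, lower signal = inhibition.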
NS1 function inh: qHTS Assay for Inhibitors of Influenza NS1 Protein Function. 270,000 compounds, 0.4% hits. Potency, µM (doses to about 46.1 µM), without a hit: at the highest dose activity, positive = more growth. AID 2326, 2010; calls by dose curve; note: potency is the fitted concentration of half-maximal effect; actives are rising curves; nearly all actives have a fitted effect of over 50% in size
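Growth recovery, yeast-based: influenza A NS1 expressed in S. cerevisiae causes slow growth, and suppressors are detected by OD600. The parent strain without NS1 is used as positive control.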
Shiga toxin inh: A qHTS for Small Molecule Inhibitors of Shiga Toxin; inhibition, % at 38.7 µM; Vero cells, Shiga toxin protein synthesis inhibition reporter; AID 2315, 2010; 290,000 compounds, 9.2% hits; in the data active = inhibition mostly above about 28%, no sharp cut-off; inactive = mostly below about 43%; note: 0% is about no effect
The depositor's hits bear a star; [ ] = dose if it differs, or a comment. Unless noted, calls come from the whole dose curve; as a rule, active = well fitted curve in the direction sought with a large enough effect; inconclusive = small, poorly fitted or top-dose-only effect, or another doubt; inactive = no such curve, though single readings can be large; an effect the other way counts as inactive or inconclusive.

For CSc1ccccc1NC(=O)c1ccc(CN2CCOCC2)cc1 the results were Sm TGR inh 14%, Cycloheximide cs 13*, Pf growth 96h -19%, Pf growth 48h -15%[5.75 µM] and Shiga toxin inh 52*.
Screening Cc1ccc(C(=O)OCC(=O)N(CCc2ccccc2)Cc2ccccc2)cc1S(=O)(=O)N1CCOCC1 returned Sm TGR inh -1%, Pf growth 96h inconclusive and Pf growth 48h inconclusive.
For Cc1cc(C)c(S(=O)(=O)N2CCCc3ccccc32)c(C)c1 the results were Sm TGR inh 3%, Cycloheximide cs 1, Pf growth 96h inconclusive, Pf growth 48h 13µM*, NS1 function inh -64% and Shiga toxin inh -18.
O=C(c1ccc(Cn2c(=S)[nH]c3ccc(N4CCOCC4)cc3c2=O)cc1)N1CCN(c2ccc(F)cc2)CC1 was read as Sm TGR inh 3%, Cycloheximide cs 37*, Pf growth 96h inconclusive, Pf growth 48h inconclusive and Shiga toxin inh 88*.
For O=C(N/N=C/c1cccs1)c1ccccn1 the results were Sm TGR inh -4%, Cycloheximide cs 33*, Pf growth 96h 406%, Pf growth 48h 363%, NS1 function inh -15% and Shiga toxin inh 111*.
`CCc1ccc(/C=C\C(=O)N2CCc3ccccc3C2)cc1` gave Sm TGR inh 13%, Cycloheximide cs 13*, Pf growth 96h 48%, Pf growth 48h 36%, NS1 function inh -34% and Shiga toxin inh 43*.
CCn1c(/C=C/c2ccccc2C)nc2ccccc2c1=O was read as Sm TGR inh 4%, Cycloheximide cs 19*, Pf growth 96h -15%, Pf growth 48h 1%, NS1 function inh -16% and Shiga toxin inh 51*.
Screening O=C(c1ccc2oc(CCc3ccccc3)nc2c1)N1CCC(O)CC1 returned Sm TGR inh -10%, Cycloheximide cs 52*, Pf growth 96h 4%, Pf growth 48h 153%, NS1 function inh -7% and Shiga toxin inh 75*.
CC(=O)c1cccc(NC(=O)Cn2c(=O)oc3cc(S(=O)(=O)NC4CCCC4)ccc32)c1 was read as Sm TGR inh 7%.
Clc1ccc(-c2nnc(-c3cccc4ccccc34)o2)cc1Cl was read as Sm TGR inh 6%, Cycloheximide cs 1, Pf growth 96h 76%, Pf growth 48h 35%, NS1 function inh 1% and Shiga toxin inh 10.
`CNS(=O)(=O)c1cccc(C(=O)OCC(=O)c2ccc(S(=O)(=O)N3CCCCC3)cc2)c1` gave Sm TGR inh -19%, Pf growth 96h inconclusive and Pf growth 48h 13µM*.
For CNC(=S)Nc1cccc(C(=O)OC)c1 the results were Sm TGR inh 32µM*, Cycloheximide cs 5, Pf growth 96h 0%, Pf growth 48h 17%, NS1 function inh -2% and Shiga toxin inh 8.
Cc1cc(OCC(=O)Nc2ccccc2C)no1 was read as Sm TGR inh inconclusive, Pf growth 96h -6% and Pf growth 48h -11%.
`NCCNS(=O)(=O)c1ccc(N)cc1` gave NS1 function inh -1%.
O=c1c2ccccc2ncn1-c1ccc([N+](=O)[O-])c(C(F)(F)F)c1 was read as Sm TGR inh -1%, Cycloheximide cs -2, Pf growth 96h 17%, Pf growth 48h 35%, NS1 function inh 14% and Shiga toxin inh 2.
`O=C(Cc1cccs1)Nc1ccccc1F` gave Sm TGR inh -2%, Cycloheximide cs 18*, Pf growth 96h 13%, Pf growth 48h -15%[0.00184 µM], NS1 function inh -2% and Shiga toxin inh 91.
Screening O=C1/C(=C\c2ccncc2)CCc2ccccc21 returned Sm TGR inh -27%, Pf growth 96h 66% and Pf growth 48h -25%.
O=C1c2ccccc2C(=O)N1CCSc1ncn[nH]1 was read as Sm TGR inh -2%, Cycloheximide cs 7, Pf growth 96h 5%, Pf growth 48h 10%, NS1 function inh -4% and Shiga toxin inh 12.
Screening CC(C)(C)NC(=O)NC(=O)COc1ccc(Br)cc1Br returned Sm TGR inh -16%, Cycloheximide cs 90*, Pf growth 96h 265%, Pf growth 48h 236%, NS1 function inh -42% and Shiga toxin inh 136*.
CCCCNC(=O)COc1ccccc1C(=O)c1cc(C#N)c(=O)n(CCOC)c1 was read as Sm TGR inh 2%, Cycloheximide cs -4, Pf growth 96h inconclusive, Pf growth 48h -20%, NS1 function inh 5% and Shiga toxin inh -6.
`CCOC(=O)Oc1ccc(/C=C2\N=C(C)OC2=O)cc1` gave Sm TGR inh 13µM*, Cycloheximide cs -1, Pf growth 96h 10%, Pf growth 48h 28%, NS1 function inh 7% and Shiga toxin inh -1.
Cc1cccc(C(=O)Nc2ccc3ccccc3c2)c1 was read as Sm TGR inh 10%, Cycloheximide cs 52*, Pf growth 96h 296%, Pf growth 48h 280%, NS1 function inh -30% and Shiga toxin inh 92*.
N#Cc1c[nH]n2c(NC3CCCCC3)c(-c3cccc(Cl)c3)nc12 was read as Sm TGR inh -14%.
CSc1nnc(NC(=O)c2cc(=O)c3cc(C)c(C)cc3o2)s1 was read as Sm TGR inh 1%.
`C[N+]1(CC(COCc2ccccc2)OC(=O)Cc2ccccc2)CCOCC1` (configuration not stated) gave Sm TGR inh -1%, Cycloheximide cs -5, Pf growth 96h inconclusive, Pf growth 48h 13µM*, NS1 function inh -3% and Shiga toxin inh -2.
O=C(C1CCCN(S(=O)(=O)c2ccccc2[N+](=O)[O-])C1)N1CCN(c2ccccc2)CC1 (configuration not stated) was read as Sm TGR inh 4%, Cycloheximide cs 3, Pf growth 96h inconclusive, Pf growth 48h inconclusive, NS1 function inh 13% and Shiga toxin inh 13.
CCCNC(=O)/C=C/c1ccc(C(C)C)cc1 was read as Sm TGR inh -2%, Cycloheximide cs 47*, Pf growth 96h 13µM*, Pf growth 48h inconclusive, NS1 function inh -5% and Shiga toxin inh 64*.
Screening COc1cccc(C(c2c(NC(=O)c3ccccc3)sc(C)c2C)N2CCN(C)CC2)c1 (configuration not stated) returned Sm TGR inh -2%, Cycloheximide cs -5, Pf growth 96h inconclusive, Pf growth 48h 12µM*, NS1 function inh 5% and Shiga toxin inh -7.
